# Cruzain inh Det: inhibitors of Trypanosoma cruzi cruzain with detergent; AID 1478; Potency, µM, for inactives: max response, negative = inhibition, actives largely listed as inhibitors; 200,000 compounds, 0.43% hits; purified cruzain, Z-FR-AMC fluorescence, 0.01% Triton; P25779;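 further: plate controls were neutral wells for no effect and buffer without enzyme for full effect; nearly all actives have a fitted effect of over 40% in size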
# Target sequence (P25779 123-467 limits assumed): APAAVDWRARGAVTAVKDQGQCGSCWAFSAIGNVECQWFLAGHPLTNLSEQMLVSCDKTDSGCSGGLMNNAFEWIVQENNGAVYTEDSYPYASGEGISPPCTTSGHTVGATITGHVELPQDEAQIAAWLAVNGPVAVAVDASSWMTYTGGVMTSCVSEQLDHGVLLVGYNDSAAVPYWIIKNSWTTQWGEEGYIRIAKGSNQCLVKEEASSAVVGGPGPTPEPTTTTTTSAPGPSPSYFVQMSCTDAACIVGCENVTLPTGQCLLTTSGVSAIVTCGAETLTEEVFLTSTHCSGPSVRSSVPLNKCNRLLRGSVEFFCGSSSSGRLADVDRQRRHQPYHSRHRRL
#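 Detergent-containing arm of a paired screen for aggregation-based inhibition: 0.01% Triton X-100 present. Cruzain at 1.5 nM cleaved 2 uM Z-FR-AMC at pH 5.5 with 5 mM DTT; AMC fluorescence gain over 60 s measured activity.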
# NS1 inh: blocks influenza NS1 protein function. AID 2326. 270,000 compounds, 0.4% hits. Potency, µM (highest dose often 46.1 µM), for the others: at the highest dose activity, positive = more growth; calls by dose curve; further: actives are rising curves; nearly all actives have a fitted effect of over 50% in size
#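 Growth recovery, yeast-based: influenza A NS1 expressed in S. cerevisiae causes slow growth, and suppressors are detected by OD600. The parent strain without NS1 is used as positive control.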
# Cruzain inh noDet: blocks cruzain activity in detergent-free assay | P25779 | Potency, µM, without a hit: max response, negative = inhibition, most hits filed as inhibitors | purified cruzain, Z-FR-AMC fluorescence, no detergent | 200,000 compounds, 2.3% hits;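 further: plate controls were enzyme without inhibitor for no effect and buffer without enzyme for full effect; nearly all actives have a fitted effect of over 40% in size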
#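 Purified cruzain at 1.5 nM, pre-incubated 15 min with compound at room temperature in 100 mM sodium acetate pH 5.5, 5 mM DTT, 0.00005% Triton X-100. Reaction started with 2 uM Z-FR-AMC; AMC fluorescence increase over 60 s gives rate.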
# Papain inh: blocks papain protease activity, flagging nonselective cruzain hits; Potency, µM, inactives show max response, negative = inhibition, usual class: inhibitors; purified papain, Z-FR-AMC fluorescence cleavage; AID 2161; 410 compounds, 41% hits; shares compounds with Cruzain inh Det;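 further: 0% = no-compound wells and -100% = no-enzyme wells; nearly all actives have a fitted effect of over 35% in size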
# Target sequence (P00784 whole entry, looked up): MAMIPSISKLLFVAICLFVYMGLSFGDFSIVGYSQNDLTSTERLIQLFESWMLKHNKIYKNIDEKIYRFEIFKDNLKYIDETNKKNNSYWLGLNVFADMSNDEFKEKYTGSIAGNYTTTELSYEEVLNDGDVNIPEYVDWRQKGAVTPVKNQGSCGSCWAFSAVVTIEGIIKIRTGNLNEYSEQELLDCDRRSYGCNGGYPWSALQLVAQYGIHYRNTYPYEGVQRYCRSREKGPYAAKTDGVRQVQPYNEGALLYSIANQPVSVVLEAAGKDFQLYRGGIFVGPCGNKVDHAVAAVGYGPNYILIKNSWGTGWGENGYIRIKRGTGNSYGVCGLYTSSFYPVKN
# * = called active by the depositor; ? = inconclusive; nt = no result given. Only a selection was taken, and hits are over-represented in it overall. Unless noted, the call rests on the fitted dose curve; in most records, active means well fitted curve in the direction sought with a large enough effect; inconclusive means small, poorly fitted or top-dose-only effect, or another doubt; inactive means no such curve, though single readings can be large; an effect the other way counts as inactive or inconclusive. Potency means the concentration at half of the fitted maximal effect.
SMILES,Cruzain inh Det,NS1 inh,Cruzain inh noDet,others
O=S(=O)(NCC(c1cccs1)S(=O)(=O)c1ccccc1)c1ccc(F)cc1 (configuration not stated),-3%,nt,-4%,
COC(=O)c1c(NC(=O)c2ccc(N(C)S(=O)(=O)c3ccc(C)cc3)cc2)sc2c1CCCC2,-4%,5%,4µM*,
O=C(NCC1CC1)c1ccc2nc(-c3ccoc3)c(-c3ccoc3)nc2c1,nt,nt,nt,Papain inh=-5%
NC(CCl)=N[C@H]1CN2CCC1CC2,2%,-4%,15%,
Cc1cc(NC(=O)CCN2C(=O)C3C4CCC(C4)C3C2=O)c(C)cc1Br (configuration not stated),0%,-6%,1%,
COc1ccc(C(=O)C(C)OC(=O)CNC(=O)C2CCCCC2)cc1 (configuration not stated),nt,nt,nt,Papain inh=11µM*
COc1ccccc1OCCN1CSC(=S)N(C)C1,?,-41%,20µM*,
CC(=O)n1c(COS(C)(=O)=O)nc2ccccc21,5%,1%,-14%,
O=c1cc(-c2ccc(O)c(O)c2)oc2cc(O)cc(O)c12,-13%,-3%,-19%,
O=C(NC1CCCC1)c1ccc2nc(-c3ccco3)c(-c3ccco3)nc2c1,14µM*,9%,5µM*,Papain inh=14µM*
N#Cc1nc(NCCCCO)nc(Nc2ccccc2)n1,nt,nt,nt,Papain inh=2.2µM*
Cc1ccc(OCCCn2c(CCCNC(=O)C3CCCCC3)nc3ccccc32)cc1,nt,nt,nt,Papain inh=9%
COc1cc(OC)c(NC(=O)c2c(N3CCCC3=O)c3cc(C)ccc3n2C)cc1Cl,-6%,nt,-14%,
Cc1ccc(C)c(-c2csc(-c3c(N)c(C(=O)c4ccc5c(c4)OCO5)n4ccccc34)n2)c1,-3%,nt,3.2µM*,Papain inh=12%
CC(C)C[C@@H](CC(=O)N[C@H](CC(=O)N[C@@H]1CCCC[C@H]1C(=O)N[C@H](CC(=O)N[C@@H](CCC(=O)O)CC(=O)O)CC(C)C)C(C)C)NC(=O)[C@@H]1CNCC[C@H]1N,-1%,nt,11%,
COC(=O)CCC(C)C1CCC2C3CC[C@H]4CC(O)CC[C@@]4(C)C3CC(O)[C@]12C (some centres not stated),-9%,nt,?,Papain inh=-6%
CC(C)c1ccc(NC(=O)C2(C)Cc3ccccc3C(=O)O2)cc1 (configuration not stated),-6%,nt,-7%,
Cc1ccc(-c2[nH]nc(N)c2N=Nc2cccc(Cl)c2C)cc1,-3%,20%,?,
CC1=CC2C(=O)c3cccc(O)c3C(=O)C2C(O)=C1 (configuration not stated),-2%,nt,-11%,
C=CCn1c(=O)c(C#N)cc2c(=O)n3ccccc3nc21,?,4%,?,
O=C(N/N=C/c1cccc(Oc2ccc([N+](=O)[O-])cc2[N+](=O)[O-])c1)c1cncc(Br)c1,-2%,12%,25µM*,
CCOc1ccc2[nH]c(=O)c(CN(Cc3nnnn3Cc3ccco3)C3CCCCC3)cc2c1,6.3µM*,?,10µM*,Papain inh=-9%
Cc1ccccc1-c1nc(CS(=O)(=O)CC(=O)NCCCc2ccccc2)c(C)o1,-2%,nt,?,
CCOC(=O)c1cc2c(=O)n3ccccc3nc2n(CCCOC)c1=NC(C)=O,32µM*,-6%,?,
Cc1ccc(C)c(NC(=O)CSc2nnc(-c3ccccc3)o2)c1,0%,-19%,-4%,
SMILES,Cruzain inh Det,NS1 inh,Cruzain inh noDet,others
C=CCn1c(SCC(=O)Nc2cc3oc4ccccc4c3cc2OC)nnc1-c1cnccn1,0%,-106%,?,Papain inh=4%
CCCCC/C=C\C/C=C\C/C=C\C/C=C\CCCCCC(=O)NCCCC(=O)O,4%,nt,-11%,
CN(Cc1ccco1)c1nc(-c2ccccc2C(F)(F)F)nc2ccccc12,-6%,nt,-1%,
CCc1ccccc1NC(=O)Cc1ccc(-n2c(C)nc3cccnc32)cc1,-21%,nt,-2%,
COc1cccc(Nc2nc(-c3sc(C)nc3C)cs2)c1,nt,-120%,nt,
Cc1ccc(-c2c(CN3CCN(c4cccc(C)c4)C(C)C3)csc2C)cc1 (configuration not stated),-1%,nt,15%,
C[C@@H]1C(c2ccc(F)cc2)=NN(c2ccccc2)[C@H]1C(=O)N1CCOC1=O,-12%,nt,-4%,
CCOC(=O)c1ccc(N2CCN(c3ccccc3F)CC2)c(NC(=O)Nc2ccccc2)c1,-3%,?,?,
CSc1ccc(/C=C(/NC(=O)c2ccc(C)cc2)C(=O)Nc2cccc(C)c2)cc1,-6%,0%,6.3µM*,
O=C(Nc1nnc(S(=O)(=O)N2CCc3ccccc32)s1)c1ccccc1Cl,-1%,nt,-7%,
O=C(NCCc1nc2ccccc2n1Cc1ccccc1F)c1ccc(F)cc1,3.2µM*,nt,8%,Papain inh=-9%
O=C(CCN1CCc2ccccc2C1)c1ccc2c(c1)OCCO2,?,-57%,?,
COc1ccccc1Nc1nc(-c2sc(NC(=O)c3ccccc3)nc2C)cs1,3%,12%,?,
COc1ccc(-c2csc(NC(=S)NC(=O)/C=C/c3ccccc3)n2)cc1Br,nt,3%,nt,
Cc1ccc(-c2csc(-c3c(N)c(C(=O)c4ccc5c(c4)OCO5)n4ccccc34)n2)cc1C,-3%,nt,3.2µM*,
O=C(O)[C@@H](Br)[C@H](Br)C(=O)O,1%,-8%,10%,
CCCCNc1nc(C#N)nc(Nc2ccccc2)n1,nt,nt,nt,Papain inh=1µM*
O=c1[nH]c2cc(Cl)ccc2c(O)c1-c1cccc(Oc2ccccc2)c1,5%,nt,3.2µM*,
Cc1cccc(-c2nnn3c2nc(NCCc2ccc(S(N)(=O)=O)cc2)c2cc(Cl)ccc23)c1,0%,nt,4%,
Cn1c(C(=O)N2CCOCC2)cc2c(=O)n3ccccc3nc21,nt,8%,nt,
COc1cc2cc(CN(Cc3nnnn3Cc3ccco3)C3CCCCC3)c(=O)[nH]c2cc1OC,7.1µM*,-8%,7.9µM*,Papain inh=28µM*
CCOC(=O)N1CCN(C(=O)c2ccc3c(=O)n(CCC4=CCCCC4)c(=S)[nH]c3c2)CC1,-7%,1%,?,
Cc1ccc(C2C(C#N)=C(N)Oc3cc(N)ccc32)cc1 (configuration not stated),nt,-1%,nt,
CSCC[C@H](NC(=O)COc1ccc(Cl)cc1Cl)c1nc2ccccc2[nH]1,6.3µM*,-4%,7%,Papain inh=-4%
Cc1ncc([N+](=O)[O-])n1CCN=[N+]=[N-],1%,0%,-8%,
SMILES,Cruzain inh Det,NS1 inh,Cruzain inh noDet,others
CCn1c2ccccc2c2cc(NC(=O)CSc3nnc(-c4cccc(F)c4)o3)ccc21,-10%,4%,?,
COc1ncnc2sc(-c3ccccc3)cc12,-5%,-67%,12%,
O=C(O)c1ccc(S(=O)(=O)N=Nc2c(O)[nH]c3ccccc23)cc1,3%,-2%,-5%,
C=CCn1c(=N)c(C(=O)NCCCOC)cc2c(=O)n3cc(C)ccc3nc21,?,2%,?,
CCOC(=O)c1sc(N/N=C/c2cccc(C)c2)nc1C,1.4µM*,1%,?,Papain inh=1.3µM*
COc1ccc2c(c1OC)C(Cc1ccccc1)N1CCc3cc4c(cc3C1=C2)OCO4 (configuration not stated),-1%,nt,12%,
O=C1NN(c2ccc(Cl)c(Cl)c2)C(=O)/C1=C/c1cccc(OC(=O)c2cccs2)c1,20µM*,-4%,7%,Papain inh=18µM*
Cc1ccc(C)c(C(=O)c2c(N)c(-c3nc(-c4ccc5c(c4)OCO5)cs3)c3ccccn23)c1,-2%,nt,5µM*,
CC(=O)N1CCN(c2ccc(NC(=O)c3ccc(N4CCCC4)c([N+](=O)[O-])c3)cc2Cl)CC1,1%,2%,13%,
COC(=O)c1c(NC(=O)CS(=O)(=O)c2ccc(C)cc2)sc2c1CCCC2,-8%,nt,?,
CN(Cc1ccco1)c1cc(-c2cccc(NS(C)(=O)=O)c2)ncn1,-10%,nt,-11%,

# High-throughput results (PubChem)
